# Values without a mark were called inactive.
# Tested on: HCC1569
# Experiment: H1.0 immunofluorescence intensity relative to DMSO (% of DMSO); higher = stronger H1.0 induction, active = 140 or more
# Details: concentration: 10 µM; 24 h
# Outline: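 HCC1569 and TDF cells were seeded at 800 per well in 384-well plates in RPMI with 10% FBS and treated with compounds at 10 µM for 24 h at 37 °C, in triplicate. After fixation in 3.7% formaldehyde, cells were stained with a rabbit anti-H1.0 antibody, an AlexaFluor 647 secondary and DAPI, and six fields per well were imaged at ×10. H1.0 nuclear intensity or cell number is given as percent of the plate control, using the median of replicates, with HCC1569 values smoothed for positional effects.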
# 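Note: TDF is a line of transformed human dermal fibroblasts of mesenchymal origin.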
row,SMILES,H1.0 immunofluorescence intensity
1,C=C1CC2C3C=C(C)C4=CC(=O)CCC4(C)C3CCC2(C)C1(OC(C)=O)C(C)=O (stereo not given) [Melengestrol Acetate],109
2,CCCCCCC=CCCCCCCCCCC(=O)O [11(Z)-Octadecenoic acid],105
3,CN(C)CCCN1c2ccccc2Sc2ccccc21.Cl [Promazine hydrochloride],110
4,CC(C)C1NC(=O)C(CCCCN)NC(=O)C(Cc2c[nH]c3ccccc23)NC(=O)C(Cc2ccc(O)cc2)NC(=O)C(C)N(C)C(=O)C(Cc2ccccc2)NC1=O (stereo not given) [Seglitide],152 (active)
5,COc1cc2c(cc1OC)C(c1ccccc1)CN(C)CC2.O=C(O)C=CC(=O)O (stereo not given),92.5
6,O=C(NOCC1CC1)c1ccc(F)c(F)c1Nc1ccc(I)cc1Cl,116
7,Cl.N[C@@H](CCC(=O)O)C(=O)O [L-Glutamic acid hydrochloride],91.5
8,"COc1cc(C=Cc2ccccc2)oc(=O)c1 [5,6-Dehydrokawain]",92.6
9,CNC1C(O)C(NC)C2OC3(O)C(=O)CC(C)OC3OC2C1O (stereo not given) [Spectinomycin],87
10,CCN(CC)CCCC(C)Nc1ccnc2cc(Cl)ccc12.O=P(O)(O)O.O=P(O)(O)O (stereo not given) [Chloroquine diphosphate],94.1
11,COCc1c(C(C)C)nc(C(C)C)c(C=CC(O)CC(O)CC(=O)O)c1-c1ccc(F)cc1 (stereo not given) [Cerivastatin],98.3
12,CCC=CCC=CCC=CCCCCCCCCCC(=O)O [Eicosatrienoic acid],99.5
13,CC(Cc1ccccc1)(NC(=O)CN)c1ccccc1.Cl (stereo not given),91.3
14,CCCCCCCCCCCCCCCC(=O)NCCc1ccc(O)c(O)c1 [Palmitoyl dopamine],105
15,COC1=C2CC(C)=c3c(C(C)=O)c(OC)c(O)c4c3c2c2c(cc(OC)c3c(OC)cc(O)c4c32)C(=O)C1=O [Hypocrellin B],93.7

# From the supplement of paper PMC7156485
